Only a selection was taken, and hits are over-represented in it overall.
GALR2 agonist – agonists of human galanin receptor 2 (GALR2). GALR2-expressing cells, agonist activation read-out. activation, % (concentration not given with the values). O43603. actives 0.48% (n = 140,000); in the data active = activation above about 5%, passing the limit was not always enough
S1P2 antag – S1P2 (human) receptor antagonism; actives 0.21% (n = 97,000); O95136; cell-based S1P2 antagonist assay, inhibition at 5 uM; inhibition, % at 5 µM; in the data active = inhibition above about 45%;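 note: CRE beta-lactamase reporter cells expressing human S1P2 stimulated with S1P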
Target sequence (O95136 whole entry, looked up): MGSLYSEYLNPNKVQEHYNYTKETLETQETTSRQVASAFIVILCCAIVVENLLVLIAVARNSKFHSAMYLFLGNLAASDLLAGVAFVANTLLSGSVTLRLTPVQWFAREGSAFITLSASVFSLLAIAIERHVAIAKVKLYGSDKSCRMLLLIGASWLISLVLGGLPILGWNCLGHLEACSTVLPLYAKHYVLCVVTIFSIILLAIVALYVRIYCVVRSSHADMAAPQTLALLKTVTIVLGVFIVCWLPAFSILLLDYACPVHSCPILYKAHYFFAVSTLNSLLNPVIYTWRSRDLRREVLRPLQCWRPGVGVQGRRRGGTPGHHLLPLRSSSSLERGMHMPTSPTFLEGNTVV
S1P2 ag – S1P2 (human) receptor agonism; O95136; S1P2-expressing cell line, agonist reporter read-out; activation, % at 4.5 µM; actives 0.46% (n = 97,000); in the data active = activation above about 16%
GALR2 antag – GALR2 (human) receptor antagonism; inhibition, % at 4 µM; O43603; GALR2-expressing cells, antagonist mode; actives 0.39% (n = 140,000); in the data active = inhibition above about 27%;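 note: cells stimulated with galanin 1-16 at roughly its EC80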
PostGolgi ctrl – inhibits growth of the yeast control strain | AID 738 | efflux-deficient yeast background strain, growth absorbance A615, 16 h | actives 5% (n = 98,000) | inhibition, % at 10 µM
PostGolgi yeast – growth inhibition of a yeast mutant, post-Golgi transport screen. post-Golgi transport phenotypic cell assay. inhibition, % at 10 µM. actives 0.9% (n = 98,000). AID 739;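 note: yeast cells grown in 1536-well plates; yeast grown about 18 h at 30C before absorbance read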
Hits are given with their value; - = inactive; . = not tested or not shown. Cut-off read from the data, not from the text of the source, unless noted: active = inhibition above about 30%; inactive = the rest.

SMILES | GALR2 agonist | S1P2 antag | S1P2 ag | GALR2 antag | PostGolgi ctrl | PostGolgi yeast
Cc1ccc(Cl)cc1NC1=C/C(=N\S(=O)(=O)c2cccs2)c2ccccc2C1=O | - | - | - | - | 66 | 50
Cn1nc(-c2ccccc2F)c2cc(C(=O)Nc3ccc4c(c3)OCCO4)sc21 | - | - | - | - | 52 | -
Cc1cc(/C=N/NC(=O)c2cccc([N+](=O)[O-])c2)c(C)n1-c1ccc(Cl)cc1Cl | - | - | - | - | - | 34
CC1CCN(c2nc3c(c(=O)[nH]c(=O)n3C)n2Cc2ccccc2)CC1 | - | - | - | - | - | -
Cc1ccc(S(=O)(=O)Nc2cccc3c2CCCC3)cc1 | - | . | . | - | . | .
COc1ccccc1N1CCN(C(=O)COc2ccc(Cl)cc2Br)CC1 | - | - | - | - | 68 | -
Cc1cc(C)n2c(SCc3ccc(Cl)cc3Cl)nnc2n1 | - | - | - | - | 35.5 | -
CCCc1nc(NCc2ccccn2)c2nnn(Cc3ccccc3F)c2n1 | - | - | - | - | 100.2 | -
C=CCOc1nc2c(c(=O)n(C)c(=O)n2C)n1Cc1c(Cl)cccc1Cl | - | - | - | - | - | -
CC(=O)c1ccc(N2CCN(C(=O)C3(S(=O)(=O)c4ccc(Cl)cc4)CC3)CC2)cc1 | - | - | - | - | - | -
S=c1nc2ccccc2c2nc(-c3ccccc3)[nH]n12 | - | - | - | - | 44 | -
COc1cccc(-n2c(CN3CCN(c4ccccc4)CC3)nc3ccc([N+](=O)[O-])cc3c2=O)c1 | - | . | . | - | . | .
COc1ccc(NC(=O)N(Cc2cc3cc(OC)ccc3[nH]c2=O)CC2CCCO2)cc1 (configuration not stated) | - | - | - | - | 36.5 | -
O=C(CN1CCN(c2ccccc2)CC1)Nc1ccc(OCc2ccccc2)cc1 | - | - | - | - | 48 | -
O=C(c1cccc(-c2nnc(-c3ccccc3)o2)c1)N1CCCCC1 | - | - | - | - | 31.2 | -
NC(=O)N/N=C/c1ccccc1OCC(=O)NCc1ccccc1 | - | . | . | - | . | .
CCCn1c(NC(=O)C2CCN(S(=O)(=O)c3cccs3)CC2)nc2ccccc21 | - | - | - | - | 32 | -
O=C(NCc1ccoc1)c1ccc(NC(=O)c2ccccc2Cl)cc1 | - | - | - | 29 | - | -
COc1cccc(-n2cnc3sc(C)c(C)c3c2=O)c1 | - | . | . | - | . | .
COc1ccc(OC)c(CN2CCN(C(=O)c3cccc4ccccc34)CC2)c1 | - | - | - | - | 34 | -
O=C(Nc1ccc2c(c1)OCCO2)C1CCN(C(=O)c2ccccc2)CC1 | - | - | 23.7 | - | 31.0 | -
CC(C)(C)c1nc2c(Br)cc(Br)cc2c(=O)o1 | - | . | . | - | . | .
CC(=O)Nc1ccc(-c2nnc(SCC(=O)NCc3ccco3)n2C)cc1 | - | - | - | - | 33 | -
CN(C)/C=C(\C#N)c1nc2ccccc2[nH]1 | - | - | - | - | - | -
CC(C)OCCCn1c(=S)[nH]c2cc3c(cc2c1=O)OCO3 | - | - | - | - | - | -
SMILES | GALR2 agonist | S1P2 antag | S1P2 ag | GALR2 antag | PostGolgi ctrl | PostGolgi yeast
O=C(Nn1cnnc1)c1csc2ccccc12 | - | - | - | - | - | -
COc1ccccc1/C=C(/CC(=O)NCc1ccc2c(c1)OCO2)c1nc2ccccc2s1 | - | . | . | - | . | .
O=C(Nc1ccc2c(c1)OCO2)C1CCCN(S(=O)(=O)Cc2ccccc2)C1 (configuration not stated) | - | - | - | - | 42.2 | -
O=Cc1cc2ccccc2nc1SCc1ccc(Cl)c(Cl)c1 | - | - | - | - | 38.0 | -
Cc1csc(SCC(=O)NC(=O)NCc2ccccc2)n1 | - | - | - | - | 42 | -
Cc1ccc(S(=O)(=O)NC(C)(C)CSc2nnc(Nc3ccccc3)s2)cc1 | - | - | - | - | 34 | -
COc1cc(CNC2CCCC2)cc(Cl)c1OCc1ccc(F)cc1 | - | - | - | - | 43.9 | -
N#C/C(=C/c1ccc(N2CCCCCC2)o1)c1ccc(F)cc1 | - | 80 | - | 37 | - | 30
N/C(Cc1ccc([N+](=O)[O-])cc1)=N\OC(=O)c1ccccc1Br | - | . | . | - | . | .
COC(=O)c1cc(OC)c(OC)cc1NC(=O)CC1CCCCC1 | - | - | - | - | 41.9 | -
Cc1cccc(-n2ncc3c(NCc4ccc5c(c4)OCO5)ncnc32)c1 | - | - | - | - | - | -
COCCNC(=S)N/N=C/c1ccc(OCc2ccc(C(=O)OC)cc2)c(OC)c1 | - | . | . | - | . | .
CC(C)(C)c1ccc(S(=O)(=O)CC(O)CSc2nc3c(cc2C#N)CCCC3)cc1 (configuration not stated) | - | - | - | - | - | -
CC(C)=CCc1c(O)ccc(C(=O)Cc2ccccc2)c1O | - | - | - | - | 34 | -
COc1ccc(-n2c(COc3cccc4ccccc34)nnc2SCC#N)cc1 | - | - | - | - | . | .
Cc1cc(NCCCN2CCOCC2)n2nc(C)c(-c3ccccc3)c2n1 | - | - | - | - | - | -
O=S(=O)(NC1=NCCC1)c1cccc(NC(=S)NCCc2ccccc2)c1 | - | . | . | - | . | .
COc1cc(/C=C(\C#N)c2nc3ccc(C)cc3[nH]2)c([N+](=O)[O-])cc1OC | - | - | 18 | - | - | -
Cc1ccc(C)n1-n1cnc2sc3c(c2c1=O)CCCCC3 | - | - | - | - | - | -
CCOC(=O)CSc1ncnc2c(C(=O)OCC)c3n(c12)CCC3 | - | . | . | - | . | .
Cc1ccc(/C=N/NC(=O)c2csc3c2CCCC3)cc1 | - | - | - | - | 32.4 | -
Cc1cc(C(=O)CN2C(=O)CCC2=O)c(C)n1Cc1ccccc1 | - | - | 150 | - | - | -
c1ccc(N2CCN(c3ccccc3)C2c2ccncc2)cc1 | - | - | - | - | 30.8 | -
CCOC(=O)C1=C(CNCc2ccccc2Cl)NC(=O)NC1c1ccc2c(c1)OCO2 (configuration not stated) | - | - | - | - | 39 | -
Cc1ccc(C(C)NC(=O)/C(C#N)=C\c2c(C)[nH]c3ccccc23)cc1 (configuration not stated) | - | - | - | - | 59 | -
SMILES | GALR2 agonist | S1P2 antag | S1P2 ag | GALR2 antag | PostGolgi ctrl | PostGolgi yeast
O=c1c(-c2nc3ccccc3s2)cccn1Cc1ccccc1 | 31 | - | 63 | - | - | -
CC(CNC(=O)C(C)(C)C)NC(=O)C(C)(C)C (configuration not stated) | - | . | . | - | . | .
Cc1cnc(C(=O)OCC(=O)N2CCc3ccccc3C2)cn1 | - | . | . | - | - | -
O=[N+]([O-])c1ccc(/C=N/Nc2nc(-c3ccccc3)c3cc(Br)ccc3n2)o1 | - | - | - | - | 64 | -
Cn1c(=O)c2c(nc(NCC3CCCO3)n2Cc2cccc(Br)c2)n(C)c1=O (configuration not stated) | - | - | - | - | - | -
COc1ccc(OC)c(-c2csc(NC(=O)CSc3ccc([N+](=O)[O-])cc3)n2)c1 | - | . | . | - | . | .
O=C(/C(=C\c1ccccc1)c1nc2ccccc2[nH]1)c1ccc(Cl)cc1 | - | . | . | - | . | .
O=C(O)c1ccc(S(=O)(=O)NC2CCCCC2)cc1 | - | - | - | - | - | -

Assay outcomes deposited in PubChem by several laboratories.
